# Measured values as given in ChEMBL document CHEMBL3988442, “University of Dundee, Small-Polar-MMV Screening Library” (2021).
# Assays:
# [1] = target: T1, Aspartate--tRNA(Asp/Asn) ligase (Mycobacterium tuberculosis (strain ATCC 25618 / H37Rv)) (UniProt P9WFW3); assay: Assay for Asp RNA synthetase-1 from Mycobacterium tuberculosis; type: functional; design: scale not given: direction of the effect not stated beside the values; conditions: 30 µM; also: in the data most compounds retested in dose-response had high values
# T1 sequence (whole entry): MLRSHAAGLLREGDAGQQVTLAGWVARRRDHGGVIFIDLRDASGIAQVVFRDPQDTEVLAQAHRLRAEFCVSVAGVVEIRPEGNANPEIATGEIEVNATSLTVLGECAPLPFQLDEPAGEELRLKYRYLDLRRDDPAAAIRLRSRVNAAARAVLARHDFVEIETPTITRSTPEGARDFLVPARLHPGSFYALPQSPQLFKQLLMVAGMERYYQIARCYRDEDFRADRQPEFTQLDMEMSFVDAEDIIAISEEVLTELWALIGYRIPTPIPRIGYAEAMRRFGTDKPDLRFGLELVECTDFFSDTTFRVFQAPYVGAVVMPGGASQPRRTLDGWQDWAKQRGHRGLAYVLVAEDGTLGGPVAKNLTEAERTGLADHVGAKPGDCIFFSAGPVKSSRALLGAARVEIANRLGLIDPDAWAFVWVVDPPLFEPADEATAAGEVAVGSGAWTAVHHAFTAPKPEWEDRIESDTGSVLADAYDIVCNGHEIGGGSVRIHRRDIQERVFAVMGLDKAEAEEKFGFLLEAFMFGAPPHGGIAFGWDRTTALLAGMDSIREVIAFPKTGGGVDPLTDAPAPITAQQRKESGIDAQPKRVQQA
# [2] = target: Shiga toxin 2 (Escherichia coli O157:H7) (UniProt P09385+P09386); assay: E. coli 0.157:H7 Shiga Toxin SOP - stx2 screening assay; type: functional; design: scale not given: direction of the effect not stated beside the values; conditions: 30 µM
Structure (SMILES),Percent Effect [1] [%],Percent Effect [2] [%]
O=C1CC(N(C(=O)c2ccc3c(c2)CCC3)C2CC2)C(=O)N1 (stereo unspecified),0.714,6.53
CSC(C)C(=O)N1CCCN(Cc2cscn2)CC1 (stereo unspecified),-6.57,25.4
O=C(NCc1ccccn1)[C@@H]1CCO[C@@H]2CCN(Cc3ccoc3)C[C@H]21,7.04,4.93
